Source: PubChem BioAssay
gsp agonist: agonists of gsp mutant (McCune-Albright syndrome). gsp mutant cells, cAMP HTRF, 30 min. AID 624287. 0.13% of 340,000 active. Potency, µM (series often up to 76.9 µM), inactives show top-dose activation (cAMP increase), usual class: activators; active = well fitted activation curve with a large enough effect; inconclusive = small, poorly fitted or top-dose-only effect, or another doubt; inactive = no such curve, though single readings can be large or run the other way; cell line not stated here;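 also: phosphodiesterase inhibitor Ro 20-1724 added with compounds to block cAMP breakdown; potency is read from the fitted curve at half-maximal effect; nearly all actives have a fitted effect of over 60% in size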
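Cells in DMEM/10% FBS with G418 were pretreated with compounds in DMSO plus […] (300 uM stock) for 30 min at 37C. cAMP was measured by HTRF (cAMP-d2 plus anti-cAMP antibody-K) after 30 min at room temperature.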
RXFP1 agonist: agonists of human relaxin receptor RXFP1; HEK293T-RXFP1 cAMP TR-FRET, 30 min; response scale: percent of porcine relaxin response, buffer zero; Potency, µM (top dose mostly 57.5 µM), for inactives: at the highest dose activation, hits mostly activators; 0.3% of 370,000 active; also: potency is read from the fitted curve at half-maximal effect; % is scaled to controls: 0 for no effect and ±100 for the full control effect; nearly all actives have a fitted effect of over 60% in size
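Agonist response is measured as cAMP accumulation in an RXFP1-transfected HEK293T line under PDE4 inhibition. Values are scaled between buffer-only and 29 nM porcine relaxin, and EC50s come from standard Hill equation fits.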
gsp antag: antagonizes gsp, the McCune-Albright syndrome mutation; gsp-mutant cells, cAMP HTRF, 30 min; 0.4% of 340,000 active; Potency, µM (doses to about 76.9 µM), without a hit: at the top dose activity change, negative = inhibition, most hits filed as inhibitors; AID 624288; calls by dose curve; cell line not stated here;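 also: intracellular cAMP measured with PDE inhibitor Ro 20-1724 present during compound exposure; potency is read from the fitted curve at half-maximal effect; % is scaled to controls: 0 for no effect and ±100 for the full control effect; nearly all actives have a fitted effect of over 65% in size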
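HTRF cAMP measurement after 30 min RT detection following 30 min, 37C compound treatment alongside […] (added as 300 uM solution) in G418-selected cells seeded at 2000/well and grown 16–24 h.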
p53 reactivator: mutant p53 re-activation in reporter cells; Potency, µM (doses to about 92.2 µM), for inactives: top-dose activity change, positive = activation, hits mostly activators; H1299 p53-A138V BP100-luciferase reporter, luminescence, 24 h; 0.063% of 320,000 active; also: potency is read from the fitted curve at half-maximal effect; % of control where 0% means no effect; nearly all actives have a fitted effect of over 45% in size
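p53-null H1299 cells stably carrying temperature-sensitive p53-A138V and a BP100-luciferase reporter were pinned with compounds (4-point, 1:5 series) and held 24 hrs at 37 deg C. Luminescence was read 10 min after detection reagent.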
Tb PFK inh: inhibitors of T. brucei phosphofructokinase. 0.17% of 330,000 active. Potency, µM (doses to about 57.5 µM), for the others: at the top dose activity, negative = inhibition, hits mostly inhibitors. T. brucei PFK, ADP-Glo luminescence. AID 485367. O15648;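 also: potency is read from the fitted curve at half-maximal effect; 0% = uninhibited 1x PFK enzyme wells and -100% = no-enzyme wells; nearly all actives have a fitted effect of over 60% in size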
Target sequence (O15648 whole entry, looked up): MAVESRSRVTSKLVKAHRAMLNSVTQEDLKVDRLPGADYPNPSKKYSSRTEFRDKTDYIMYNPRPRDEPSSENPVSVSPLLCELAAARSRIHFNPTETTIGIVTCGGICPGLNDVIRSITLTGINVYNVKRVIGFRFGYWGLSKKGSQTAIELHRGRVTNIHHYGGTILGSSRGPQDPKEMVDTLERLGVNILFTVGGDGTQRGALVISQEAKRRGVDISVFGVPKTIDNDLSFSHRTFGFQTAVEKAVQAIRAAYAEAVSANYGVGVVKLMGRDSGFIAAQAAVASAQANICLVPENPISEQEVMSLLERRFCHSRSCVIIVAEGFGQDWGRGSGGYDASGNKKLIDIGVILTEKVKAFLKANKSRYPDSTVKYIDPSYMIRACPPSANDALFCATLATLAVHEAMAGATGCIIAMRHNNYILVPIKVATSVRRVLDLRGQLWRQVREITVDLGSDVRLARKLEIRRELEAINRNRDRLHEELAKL
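PFK 1.25 nM, F6P 0.5 mM, ATP 0.1 mM, 0.1 M TEA pH 8.0, 5 mM MgCl2, 0.01% Tween20, 0.1% BSA; 45 min RT. ADP-Glo readout. qHTS titration up to 57 uM; curves fitted, compounds curve-classed.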
RXFP1 antag: RXFP1 (human) relaxin receptor antagonism | activity change, negative = inhibition, % at 57.5 µM | Q9HBX9 | HEK293-RXFP1, relaxin-stimulated cAMP HTRF, 30 min; active compounds read low | 0.59% of 350,000 active;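 active = activity change of -60% or lower, but not beyond a set lower limit; inconclusive = change between -60% and -40%, or beyond the set limit; inactive = change above -40%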; also: % is scaled to controls: 0 for no effect and ±100 for the full control effect
An asterisk follows results filed as active; ? = inconclusive; . = no result shown; ! = a repeat was not active; [ ] = remark or other dose. Hits are enriched below; roughly 1.1% of the tested compounds scored in any of these assays. Unless noted, calls follow the shape of the dose curve; as a rule, active = well fitted curve in the direction sought with a large enough effect; inconclusive = small, poorly fitted or top-dose-only effect, or another doubt; inactive = no such curve, though single readings can be large; an effect the other way counts as inactive or inconclusive.

SMILES	gsp agonist	RXFP1 agonist	gsp antag	p53 reactivator	Tb PFK inh	RXFP1 antag
COc1ccc(CCNC2=CC(=O)N(c3ccc(F)cc3)C2=O)cc1	-11.0%[15.4 µM]	1.8%	-11.7%	0.2%	2.5%	-14.3
COc1ccc(Nc2nc(-c3ccccc3)c3cc(Br)ccc3n2)cc1	.	3.3%	.	.	.	-10.9
O=C1CC(N2CCC(c3nc4ccccc4s3)CC2)C(=O)N1Cc1ccccc1 (stereo unspecified)	6.0%	1.4%	35.5µM*	1.4%	0.5%	-15.5
O=C(Cc1ccc(F)cc1)N/N=C/c1ccccn1	-29.0%	2.0%	13.5%	-2.9%	-13.7%	4.3
O=C(Nc1cccc(-c2nc3ccccc3s2)c1)c1cccs1	1.0%[15.4 µM]	-0.2%	22.4µM*	9.1%	-0.1%	-2.4
COc1ccc(-c2csc(N(CCCN(C)C)C(=O)c3ccc(C(C)(C)C)cc3)n2)cc1	0.1%[15.4 µM]	-0.4%	4.5%	0.6%	2.2%	-65.1*
CCC1SC(=NC(=O)c2ccc(Cl)c(Cl)c2)NC1=O (stereo unspecified)	1.7%	-0.8%	12.6µM*	19.0%	-5.8%	-11.5
COCCn1nnnc1C(c1cccc(C(F)(F)F)c1)N1CCN(Cc2ccccc2)CC1 (stereo unspecified)	24.6%	-0.3%	4.6%	-0.2%	3.1%	15.0
CC(C)NC(=O)/C(C#N)=C/c1ccc(N(C)C)o1	-0.9%[15.4 µM]	-3.9%	35.5µM*	8.2%	1.7%	-22.8
Cn1c(SCc2ccc(Cl)cc2Cl)nc(C(F)(F)F)cc1=O	29.5%	-0.5%	9.7%	-6.5%	-11.1%	.
COC(=O)c1ccccc1N=Nc1c(N)[nH][nH]c1=O	19.6%	-5.3%	39.8µM*	1.3%	17.8%	?
N#Cc1c(N)nc2c3c(sc(=N)c2c1N)NC(=O)CC3c1ccccc1 (stereo unspecified)	31.5%	28.2µM*	6.3%	4.2%	-4.0%	3.8
CCC(CC)C(=O)Nc1cccc(-c2nc3ccccc3s2)c1	.	15.1%	.	.	.	.
O=C(NCc1ccccc1)c1nc(S(=O)(=O)Cc2ccccc2)ncc1Cl	4.8%	-0.3%	-9.3%	-21.7%	-18.5%	-113.4*!
Cc1cccc(C(=O)Nc2nnc(S(=O)(=O)N(C)Cc3ccco3)s2)c1	38.1%	14.1µM*!	-8.7%	13.1%	0.6%	2.9
Cc1ccc(-c2nc3ccc([N+](=O)[O-])cc3[nH]2)cc1	17.7%	-1.8%	?	2.6%	0.6%	-17.4
COc1ccc(CCNc2oc(Cc3cccc4ccccc34)nc2C#N)cc1OC	-17.6%	1.3%	?	-15.9%	0.2%	-0.5
O=C(CN1C(=O)C(=O)N(CCC2=CCCCC2)C1=O)c1c[nH]c2ccccc12	18.1%[15.4 µM]	.	-19.4%	8.3%	-0.3%	-66.4*
CCOc1ccc(NC(=O)N2CC3CCCN3c3ccccc32)cc1 (stereo unspecified)	.	1.7%	.	.	.	-60.8*
CC(=O)Nc1ccc(NC(=O)c2nc(S(=O)(=O)Cc3ccccc3)ncc2Cl)cc1	-7.4%	-2.7%	-3.5%	-20.4%	-22.1%	?
COc1ccc(CCNc2oc(COc3ccc(Br)cc3)nc2C#N)cc1OC	-24.8%	2.0%	39.8µM*	-3.1%	-0.7%	-61.8*
CN1c2ccsc2C(O)=C(C(=S)Nc2ccc(F)c(Cl)c2)S1(=O)=O	-23.3%	0.8%	35.5µM*	7.9%	-9.2%	3.1
Cc1ccc(NC(=O)CSc2nnc3scc(-c4ccccc4)n23)cc1	.	8.0%	.	.	.	-1.6
COc1ccc(C2=NN(c3nc(C)cc(C)n3)C(=O)C2)cc1	4.1%[15.4 µM]	-0.4%	10.9%	0.9%	-3.5%	8.6
Cc1ccccc1C(=O)Nc1nc(-c2ccc(Br)cc2)ns1	.	7.6%	.	.	.	-5.1
CC1(C)CC2(CC(c3ccccc3F)c3ccc(O)c(O)c3O2)NC(=S)N1 (stereo unspecified)	14.4%[15.4 µM]	-1.0%	-5.0%	-1.9%	-17.0%	-76.3*
O=C(N/N=C/c1cn(Cc2ccccc2)c2ccccc12)c1cc(O)cc(O)c1	-7.1%	4.8%	18.9%	4.3%	-6.8%	17.3
